Rows were chosen to be rich in hits. Some 8.2% of all compounds tested hit in one or more screens of this group.
SW480 rereplic: DNA re-replication induction in SW480 cells. SW480 DNA re-replication, Hoechst DNA content imaging, 48 h. AID 624297. actives 1.8% (n = 340,000). Potency, µM (titrated, usually from 46.1 µM), most hits filed as activators; also: nearly all actives have a fitted effect of over 55% in size
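250 cells/well; 23 nL cpd via pin tool; 48 hr, 37 C, 5% CO2; Hoechst 40 min; imager read of total nuclear intensity, ex 405/em 500-530 nm.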
ELG1 repair inh: ELG1-dependent DNA repair inhibition. Potency, µM (series often up to 46.1 µM), actives largely listed as inhibitors. actives 2.3% (n = 330,000). HEK293T ELG1-luciferase reporter, luminescence, 16 h; DNA damage induced by 5-fluorouridine; also: nearly all actives have a fitted effect of over 55% in size
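HEK293T cells expressing luciferase-tagged ELG1 (2,000/well) received 5-Fluorouridine plus compound or DMSO for 16 hr at 37 °C. Luciferase was read by ONE-Glo luminescence after 30 min at room temperature.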
MCF10A rereplic: DNA re-replication induction in MCF 10a cells; Potency, µM (top dose mostly 46.1 µM), most hits filed as activators; MCF 10A DNA re-replication, Hoechst nuclear intensity, 48 h; AID 624296; actives 2.9% (n = 350,000); also: nearly all actives have a fitted effect of over 50% in size
KB-V1 cytotox: kills drug-selected multidrug resistant KB-V1 cells | Potency, µM (titrated, usually from 46.1 µM), actives largely listed as cytotoxic | KB-V1 MDR cells viability, CellTiter-Glo, 72 h | AID 1347076 | actives 3.4% (n = 400,000); also: nearly all actives have a fitted effect of over 60% in size
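Drug-selected KB-V1 cells, grown in DMEM lacking phenol red with 10% FBS, receive compound titrations; after three days at 37 degrees C, surviving cell ATP is quantified by CellTiter-Glo luminescence and responses normalized and curve-fitted.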
KB-3-1 tox: KB-3-1 parental cell cytotoxicity; actives 1.4% (n = 400,000); AID 1347075; KB-3-1 viability, CellTiter-Glo ATP luminescence, 72 h; Potency, µM (titrated, usually from 46.1 µM), usual class: cytotoxic; also: nearly all actives have a fitted effect of over 60% in size
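Using CellTiter-Glo luminescence, growth of non-resistant KB-3-1 adenocarcinoma cells is assessed 72 h after pin-tool compound addition at 37 °C. Normalized responses across the concentration series yield fitted curves.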
Each line names hits and unclear results; the compound was inactive in the other large screens; ! = not active in a repeat. Calls follow the shape of the dose curve; as a rule, active = well fitted curve in the direction sought with a large enough effect; inconclusive = small, poorly fitted or top-dose-only effect, or another doubt; inactive = no such curve, though single readings can be large; an effect the other way counts as inactive or inconclusive.

Cc1ccc(-c2csc3ncnc(NCCN4CCOCC4)c23)cc1	ELG1 repair inh inconclusive, MCF10A rereplic inconclusive
COc1ccccc1C(=O)c1cn(CC(=O)Nc2ccccc2F)c2nc(C)ccc2c1=O	none (no result: SW480 rereplic, ELG1 repair inh, MCF10A rereplic)
O=C(/C=C/[C@H]1O[C@@H](n2ccc(=O)[nH]c2=O)[C@H](O)[C@@H]1O)NCc1ccc2c(c1)OCO2	none (no result: SW480 rereplic, ELG1 repair inh, MCF10A rereplic)
O=C(NC(=S)Nc1ccc(N2CCCCC2)cc1)c1ccco1	SW480 rereplic inconclusive, ELG1 repair inh inconclusive, MCF10A rereplic inconclusive, KB-V1 cytotox 8.2µM
N#Cc1cccc(S(=O)(=O)NCC(=O)OCC(=O)NCc2ccccc2)c1	KB-V1 cytotox inconclusive
CC(=O)c1cccc(NC(=O)COc2ccccc2C(=O)c2cc(C#N)c(=O)n(C3CCCCC3)c2)c1	ELG1 repair inh 10µM
CCCCn1nc(NC(=O)CC(C)C)c2cc3cc(OC)ccc3nc21	SW480 rereplic 11.6µM, MCF10A rereplic 14.6µM
Cn1c(SCC(=O)Nc2cccnc2Cl)nnc1-c1ccco1	none
COc1ccc(C(=O)Oc2ccc(F)cc2C(=O)/C=C/c2ccc(OC)c(OC)c2)cc1	SW480 rereplic inconclusive, ELG1 repair inh inconclusive, KB-V1 cytotox inconclusive
Cc1cccc(NC(=O)CNC(=O)CN2C(=O)NC(C)(CCC(C)C)C2=O)c1C (centres undefined)	none (no result: ELG1 repair inh)
Cc1nc2ccccc2c2oc(C(=O)N3CCN(C(=O)c4ccco4)CC3)cc12	ELG1 repair inh inconclusive, KB-V1 cytotox inconclusive
Cc1cc(C)cc(N2C(N)=NC(N)=NC2c2ccccc2F)c1 (centres undefined)	SW480 rereplic inconclusive, KB-V1 cytotox 16µM, KB-3-1 tox inconclusive
O=C(CSC1=Nc2ccccc2C2=NC(c3ccccc3)C(=O)N12)NC1CCCCC1 (centres undefined)	MCF10A rereplic inconclusive
CCOC(=O)C1(Cc2ccccc2)CCN(Cc2ccc(C3CCCCO3)s2)CC1 (centres undefined)	ELG1 repair inh inconclusive, MCF10A rereplic 16.4µM, KB-V1 cytotox inconclusive
COc1cccc(CC(=O)n2nc(N)c3cc4ccc(OC)cc4nc32)c1	ELG1 repair inh 9.2µM, MCF10A rereplic inconclusive
CC(=O)c1cccc(N=Nc2c(-c3ccccc3)[nH]n(-c3ccccc3)c2=O)c1	ELG1 repair inh 8.2µM, KB-V1 cytotox inconclusive
O=C(Oc1cc2oc(=O)cc(-c3ccccc3)c2cc1Cl)C1CCCCC1	SW480 rereplic inconclusive, ELG1 repair inh 16µM, MCF10A rereplic inconclusive, KB-V1 cytotox inconclusive
CCOC(=O)Nc1cccc(OCC(=O)Nc2ccccc2OC)c1	ELG1 repair inh inconclusive, KB-V1 cytotox 21µM
COC(=O)c1ccccc1NC(=O)CSc1nnnn1-c1ccc(C)cc1C	SW480 rereplic inconclusive, ELG1 repair inh inconclusive, MCF10A rereplic 12.6µM
N#Cc1cccc(NC(=O)CCc2ccc(S(=O)(=O)N3CCOCC3)cc2)c1	none
Cc1cc(C)c(S(=O)(=O)/N=C2/C=C(Sc3ncn[nH]3)C(=O)c3ccccc32)cc1C	SW480 rereplic 2.59µM, ELG1 repair inh 20.6µM, MCF10A rereplic 2.31µM, KB-V1 cytotox inconclusive, KB-3-1 tox inconclusive
O=C(COC(=O)C12CC3CC(CC(Br)(C3)C1)C2)Nc1cccc(S(=O)(=O)N2CCOCC2)c1	SW480 rereplic inconclusive, ELG1 repair inh 16µM
O=C(c1ccccc1)N1N=C(c2ccccc2)CC1c1ccccc1 (centres undefined)	SW480 rereplic inconclusive
CN(Cc1nc(-c2ccncc2)no1)S(=O)(=O)c1ccc(Br)cc1	KB-V1 cytotox 14.6µM
CN1CCN(C(=O)CCN2C(=O)/C(=C/c3ccc(F)cc3)SC2=S)CC1	MCF10A rereplic inconclusive, KB-3-1 tox 21µM
CN(C(=O)COC(=O)c1n[nH]c(=O)c2ccccc12)c1ccccc1	none
COc1cccc(N2CC(O)=C(c3nc4ccccc4s3)C2=N)c1	SW480 rereplic 3.7µM, ELG1 repair inh inconclusive, MCF10A rereplic inconclusive, KB-V1 cytotox 3.3µM, KB-3-1 tox 7.3µM
CCC1CCc2sc(C(=O)NCC(c3ccc(OC)cc3)N3CCCC3)cc2C1 (centres undefined)	SW480 rereplic inconclusive, MCF10A rereplic inconclusive, KB-V1 cytotox 9.2µM, KB-3-1 tox inconclusive
Fc1ccc(N2CCN(c3ncnc4c3nnn4Cc3ccccc3Cl)CC2)cc1	MCF10A rereplic inconclusive, KB-3-1 tox inconclusive (no result: ELG1 repair inh)
COc1ccc(-c2c(-c3cc(OC)cc(OC)c3)n(C)c3ccc(-c4ccc5[nH]ccc5c4)cc23)cc1	MCF10A rereplic inconclusive, KB-3-1 tox 23.1µM
N#Cc1c(NC(=O)CSc2nc(-c3ccccc3)cc(C(F)(F)F)n2)sc2c1CCC2	ELG1 repair inh 7.3µM, MCF10A rereplic inconclusive
COc1ccc(-c2sc3ccc(N4CCOCC4)cc3c2C#CC(C)(C)O)cc1	none
CCN(CC)CCCn1c2c(c(SCC(=O)Nc3cc(OC)cc(OC)c3)nc1=O)CCC2	none
CCN1CCN(C2=C(NS(=O)(=O)c3ccccc3)C(=O)c3ccccc3C2=O)CC1	SW480 rereplic 18µM, ELG1 repair inh inconclusive, MCF10A rereplic inconclusive, KB-V1 cytotox inconclusive, KB-3-1 tox inconclusive
CCC(Sc1nnc(C)n2c1cc1occc12)C(=O)Nc1ccccc1F (centres undefined)	KB-V1 cytotox inconclusive (no result: SW480 rereplic, ELG1 repair inh, MCF10A rereplic)
COc1ccc(NC(=O)COC(=O)c2c3c(nc4ccccc24)CCCC3)cc1Cl	ELG1 repair inh 18µM, MCF10A rereplic inconclusive, KB-V1 cytotox 16µM
Cc1c(C(=O)O)sc2[nH]c(=O)n(Cc3ccccc3)c(=O)c12	none
COc1ccccc1CC1(C)C(=O)Nc2c(Cl)cccc21 (centres undefined)	none (no result: SW480 rereplic, ELG1 repair inh, MCF10A rereplic)
COc1ccc(C(C)C)cc1S(=O)(=O)Nc1cccnc1	KB-3-1 tox inconclusive (no result: SW480 rereplic, ELG1 repair inh, MCF10A rereplic)
Fc1ccc(-c2nc3c4ccccc4ccn3c2CC2CCCCC2)cc1	none (no result: SW480 rereplic, ELG1 repair inh, MCF10A rereplic)
N#C/C(=C/c1ccc(-c2ccc(Br)cc2)o1)C(=O)NC1CCCCC1	SW480 rereplic inconclusive, MCF10A rereplic 18µM
COc1cc(-c2noc(CCCC(=O)NC3CCCCC3)n2)cc(OC)c1OC	ELG1 repair inh 5.2µM
CSc1nc2ccc(S(=O)(=O)NC3CCCCC3)cc2s1	KB-V1 cytotox 16µM, KB-3-1 tox inconclusive
COC(=O)c1c(-c2cccs2)csc1NC(=O)COc1ccc(C(C)(C)C)cc1	none (no result: SW480 rereplic, ELG1 repair inh, MCF10A rereplic)
CCn1c(C)[n+](Cc2ccccc2)c2ccc(Cl)cc21	ELG1 repair inh 15µM, KB-3-1 tox inconclusive
COc1ccc(C(=O)/C=C/C(=O)N(Cc2ccc3c(c2)OCO3)C(C(=O)NC2CCCCC2)c2ccncc2)c(O)c1 (centres undefined)	SW480 rereplic inconclusive, ELG1 repair inh 7.3µM, MCF10A rereplic inconclusive, KB-V1 cytotox 2.1µM, KB-3-1 tox inconclusive
Clc1ccc(-c2nnnn2-c2ccc(Cl)cc2)cc1	KB-3-1 tox inconclusive
CC1(C(=O)NCc2ccccc2)Cc2c(-c3ccccc3)ccnc2O1 (centres undefined)	KB-V1 cytotox inconclusive, KB-3-1 tox 21µM (no result: SW480 rereplic, ELG1 repair inh, MCF10A rereplic)
O=C(Nc1sc2c(c1C(=O)c1ccccc1)CCCC2)c1cccnc1	none
O=S(=O)(c1cccc(Br)c1)N1CCN(CCc2ccccc2)CC1	ELG1 repair inh inconclusive, MCF10A rereplic inconclusive
Cc1ccc(NC(=O)C2C3CC4OC(=O)C2C4C3)cc1Cl (centres undefined)	MCF10A rereplic 3.7µM
Cn1cc(-c2ccc(C(=O)Nc3cccc(Oc4ccccc4)c3)c3occc23)cn1	none (no result: SW480 rereplic, ELG1 repair inh, MCF10A rereplic)
